The results in this text go back to PubChem BioAssay.

Activity calls are given as the source filed them.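 How the source made its calls, unless noted: active means NADPH fluorescence slope more negative than the mean of all samples by about 3 SD, 99.7% confidence; inactive means the rest.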

The nature of test [1]: inhibitors of TNFa-induced NFkB p65 translocation, primary screen, imaging, HUVEC, MLSMR starter and 10KST1 sets (AID 438;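 active means inhibition above 20% together with a positive visual image hit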;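 further: compound added about 3h40 before a 20 min TNFalpha stimulation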;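 on inhibition: signal is the nuclear over cytoplasmic p65 intensity ratio per well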). Particulars: HUVEC TNFa-induced p65 nuclear translocation; cell count: measured here: nuclei count (cytotoxicity indicator), at 2.08 µM; inhibition: at 2 µM, stronger effect = higher value, 0% TNFa-plus-vehicle, 100% no-TNFa wells.
Test [2] can be described thus: inhibitors of mutant huntingtin aggregation, primary screen, imaging, exon1htt(103Q)mCFP cells, high-content imaging (AID 483;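 active means visual image review flags a hit and inhibition of aggregation exceeds 20%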;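 further: compound exposure lasted 3 days before fixation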;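 on nuclei count: percent of the per-plate median nuclei count of sample wells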). As to conditions: exon1htt(103Q)mCFP cell line, aggregate imaging, at 2 µM; inhibition of aggregation: stronger effect = higher value; nuclei count: measured here: cell count, toxicity.
A short description of test [3]: inhibitors of E-selectin induction by TNFa, primary screen, imaging, HUVEC, immunofluorescence, MLSMR starter and 10KST1 sets (AID 487;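 active means visually confirmed hit in the image check and inhibition above 20%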;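 on inhibition: signal is fraction of cell area covered by stained E-selectin grains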;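 on nuclei count: 100% = median nuclei count of all wells on the same plate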). As to conditions: HUVEC TNFalpha-induced E-selectin immunofluorescence imaging, at 2 µM; inhibition: stronger effect = higher value; nuclei count: measured here: cell number, toxicity.
In test [4] the target is Voltage-gated potassium channel subunit beta-2 (Rattus norvegicus) (UniProt P62483). Briefly: KvBeta enzyme negative modulators, primary screen, biochemical, NADPH fluorescence (AID 622;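 active means fluorescence slope higher than the sample average by over 3 SD, cut at about -0.22 in these data, passing the limit was not always enough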;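 further: slope of raw intensity against log time taken from 70 to 1610 s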). As to conditions: recombinant KvBeta, 4-cyanobenzaldehyde reduction, at 10 µM, stronger effect = higher value.
Voltage-gated potassium channel subunit beta-2 (Rattus norvegicus), sequence (P62483 whole entry, looked up): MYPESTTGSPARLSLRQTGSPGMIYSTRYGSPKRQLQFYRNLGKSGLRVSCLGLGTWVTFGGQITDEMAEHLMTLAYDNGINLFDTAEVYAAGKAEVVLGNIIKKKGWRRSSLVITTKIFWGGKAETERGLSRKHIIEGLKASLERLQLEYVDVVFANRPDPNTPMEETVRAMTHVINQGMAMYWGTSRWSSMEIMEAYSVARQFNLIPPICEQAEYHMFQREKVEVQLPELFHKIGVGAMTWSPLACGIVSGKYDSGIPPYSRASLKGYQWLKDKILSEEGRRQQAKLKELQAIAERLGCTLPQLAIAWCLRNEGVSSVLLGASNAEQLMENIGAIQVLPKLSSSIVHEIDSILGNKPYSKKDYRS
For test [5] the target is unchanged. The test can be described thus: KvBeta positive modulators, primary screen, biochemical, NADPH fluorescence (AID 623).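 Further: fluorescence intensity change per second fitted from 20 to 320 s.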 As to conditions: Recombinant KvBeta, NADPH fluorescence decrease slope, 10 min; at 10 µM; stronger effect = lower value.
Test [6] has as its target Alpha-2C adrenergic receptor (Homo sapiens) (UniProt P18825). The test can be described thus: modulators of alpha2C/GIRK thallium flux, primary screen, cell-based, HEK293 alpha2C/GIRK1/2 (AID 624;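 active means fluorescence slope after compound addition differing from the mean of all screened samples at 99.7% confidence, in either direction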;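 further: slope of fluorescence ratio to pre-addition baseline per second over 15 to 24 s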). Particulars: thallium flux BTC fluorescence, at 10 µM, actives lie on both sides.
The nature of test [7]: inhibitors of Sendai virus-induced IRF3 signaling, primary screen, TLR/RLR signaling modifier project, cell-based, Sendai virus stimulus, luciferase, 10K MLSCN set (AID 602276;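 active means inhibition at or above 50% at 10 µM; inactive means inhibition below 50%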;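 further: firefly luciferase from ISG56 promoter only with Renilla not read in this screen; 0% = Sendai virus plus DMSO and 100% = medium plus DMSO without virus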). Particulars: HEK293 RL24 IRF3 luciferase reporter, at 10 µM, stronger effect = higher value.
Test [8] can be described thus: inhibitors of poly I:C-induced TLR3 signaling, primary screen, cell-based, poly I:C stimulus, luciferase, 10K MLSCN set (AID 602277;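 active means inhibition of the reporter signal at or above 50%; inactive means inhibition below 50%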). As to conditions: HEK293-TLR3 RL24 IRF3 luciferase reporter, at 10 µM, stronger effect = higher value.

Alpha-2C adrenergic receptor (Homo sapiens), sequence (P18825 whole entry, looked up): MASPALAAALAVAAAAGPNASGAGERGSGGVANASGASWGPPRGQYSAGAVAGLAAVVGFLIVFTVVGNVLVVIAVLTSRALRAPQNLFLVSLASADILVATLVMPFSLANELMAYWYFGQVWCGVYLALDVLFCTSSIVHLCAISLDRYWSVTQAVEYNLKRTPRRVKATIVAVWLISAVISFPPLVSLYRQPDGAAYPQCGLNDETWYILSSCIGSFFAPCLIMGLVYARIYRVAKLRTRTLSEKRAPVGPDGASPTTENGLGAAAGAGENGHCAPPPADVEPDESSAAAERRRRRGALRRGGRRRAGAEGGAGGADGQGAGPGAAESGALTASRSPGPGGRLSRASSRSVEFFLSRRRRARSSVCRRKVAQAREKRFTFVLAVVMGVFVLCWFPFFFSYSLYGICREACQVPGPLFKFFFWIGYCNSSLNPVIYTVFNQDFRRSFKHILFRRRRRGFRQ

On to `COc1ccc(CN(C(=O)CSc2nnc(-c3ccccc3F)o2)c2ccc(F)cc2)cc1`, for which the cell count in test [1] was found to be 560. Moreover, the inhibition is -14.3% (inactive) in test [1], -118% (inactive) in test [3], 8.03% (inactive) in test [7] and 9.3% (inactive) in test [8]. Moreover, the inhibition of aggregation in test [2] is 15% (inactive). Also, the nuclei count in test [2] was 85.2%; in test [3] it was 123%. In test [4], the fluorescence slope is -0.421 (inactive). Also, the NADPH fluorescence slope in test [5] is -3.9e-05 (inactive). In addition, the slope in test [6] is 0.0074 (inactive).

For the molecule `N#Cc1c(-c2ccccc2)nc(N2CCCCCC2)[nH]c1=O`, the cell count in test [1] was found to be 379. Further, the inhibition in test [1] was -6.1% (inactive); in test [3] it was -43.6% (inactive); in test [7], 6.52% (inactive); in test [8], 14.7% (inactive). The inhibition of aggregation in test [2] is 1.9% (inactive). The nuclei count in test [2] turned out to be 102%; in test [3] it was 116%. In addition, the fluorescence slope in test [4] was -0.41 (inactive). Further, the NADPH fluorescence slope in test [5] is -1.5e-05 (inactive). In test [6], the slope is 0.0048 (inactive).

For the molecule `N#Cc1ccccc1Cn1c(=O)n(Cc2ccc(C(=O)NCc3ccco3)cc2)c(=O)c2ccccc21`, the cell count in test [1] is 689. Also, the inhibition in test [1] is -11.4% (inactive); in test [3] it was -47.4% (inactive); in test [7], 1.35% (inactive); in test [8] it was -0.0219% (inactive). The inhibition of aggregation in test [2] was -4.5% (inactive). The nuclei count came to 83.9% in test [2] and 92.1% in test [3]. Besides, the fluorescence slope in test [4] is -0.5 (inactive). Besides, the NADPH fluorescence slope in test [5] was 2e-05 (inactive). Further, the slope in test [6] is 0.00719 (inactive).

Consider `O=C(CN(CCc1ccccc1)C(=O)CN1C(=O)COc2ccccc21)NCc1ccco1`, for which the cell count in test [1] was 571. Also, the inhibition in test [1] was -2.3% (inactive); in test [3], -12.8% (inactive); in test [7], 16.4% (inactive); in test [8] it was 23.2% (inactive). Also, the inhibition of aggregation in test [2] is -4.1% (inactive). Moreover, the nuclei count in test [2] turned out to be 55.5%; in test [3], 97.6%. Moreover, the fluorescence slope in test [4] is -0.468 (inactive). For the same molecule, in test [5], the NADPH fluorescence slope was -3.2e-06 (inactive). Also, in test [6], the slope was 0.00696 (inactive).

With `COc1ccc(C2C(C#N)=C(N)OC3=C2C(=O)CC(C)C3)c(OC)c1OC` (stereo not given), in test [1], the cell count worked out at 349. Moreover, the inhibition in test [1] was 15.6% (inactive); in test [3], 11.3% (inactive); in test [7] it was -3.81% (inactive); in test [8], 19.1% (inactive). Further, in test [2], the inhibition of aggregation is 5.8% (inactive). Moreover, the nuclei count in test [2] was 123%; in test [3] it was 102%. The fluorescence slope in test [4] is -0.479 (inactive). In addition, in test [5], the NADPH fluorescence slope was 2e-05 (inactive). The slope in test [6] was 0.00381 (inactive).

As for `O=C1N(CCCCN2C(=O)C3(OCCO3)c3ccccc32)c2ccccc2C12OCCO2`, the cell count in test [1] worked out at 578. Moreover, the inhibition in test [1] was -18.8% (inactive); in test [3], -60.9% (inactive); in test [7] it was 9.05% (inactive); in test [8], 16.5% (inactive). For the same molecule, the inhibition of aggregation in test [2] is -8.4% (inactive). For the same molecule, the nuclei count in test [2] was 104%; in test [3], 112%. The fluorescence slope in test [4] is -0.381 (inactive). In test [5], the NADPH fluorescence slope is 2.4e-05 (inactive). In addition, the slope in test [6] was 0.00398 (inactive).

For `CCCCOc1ccc(-c2ncc(Cl)cn2)cc1`, the cell count in test [1] is 469. In addition, the inhibition was 3% (inactive) in test [1], -10% (inactive) in test [3], -30% (inactive) in test [7] and -146% (inactive) in test [8]. For the same molecule, the inhibition of aggregation in test [2] was 13.9% (inactive). Moreover, the values for the nuclei count in test [2] and in test [3] were 98.8% and 115%, respectively. In addition, the fluorescence slope in test [4] is -0.434 (inactive). For the same molecule, in test [5], the NADPH fluorescence slope is -6.7e-06 (inactive). The slope in test [6] was 0.00373 (inactive).

Turning to `O=C(CCN1C(=O)C2C3C=CC(C3)C2C1=O)Nc1c(F)cc(F)cc1Br` (stereo not given), in test [1], the cell count is 827. In addition, the inhibition was -6.6% (inactive) in test [1], -21.9% (inactive) in test [3], -0.108% (inactive) in test [7] and 11.7% (inactive) in test [8]. Also, the inhibition of aggregation in test [2] was 16.5% (inactive). Also, the nuclei count in test [2] came out at 95.3%; in test [3], 120%. Also, the fluorescence slope in test [4] was -0.587 (inactive). The NADPH fluorescence slope in test [5] was -6.8e-05 (inactive). Moreover, the slope in test [6] was 0.00666 (inactive).

On to `O=S(=O)(NCc1ccc(Cl)cc1)c1cnc[nH]1`, for which, in test [1], the cell count is 468. Moreover, the inhibition in test [1] is 5% (inactive); in test [3], -182% (inactive); in test [7], -8.39% (inactive); in test [8], -18.3% (inactive). Moreover, the inhibition of aggregation in test [2] was -5.7% (inactive). The figures for the nuclei count in test [2] and in test [3] were 96.7% and 129%, respectively. Besides, the fluorescence slope in test [4] is -0.538 (inactive). Also, in test [5], the NADPH fluorescence slope is -2e-05 (inactive). Also, in test [6], the slope is 0.00614 (inactive).

`O=C(Nc1nccs1)c1cccc(NC(=O)C2CC2)c1`: the cell count in test [1] is 411. Also, the inhibition in test [1] is -0.5% (inactive); in test [3] it was -19% (inactive); in test [7] it was 2.3% (inactive); in test [8], -13.6% (inactive). Also, in test [2], the inhibition of aggregation was -6.6% (inactive). Also, the nuclei count turned out to be 98% in test [2] and 116% in test [3]. Moreover, the fluorescence slope in test [4] was -0.409 (inactive). Further, the NADPH fluorescence slope in test [5] is -3.4e-05 (inactive). Also, in test [6], the slope is 0.00472 (inactive).
